{
  "source": "ChEMBL document CHEMBL4513146",
  "about": "“CO-ADD screening of Karazin Kharkiv National University (Ukraine) compounds”",
  "key": {"Klebsiella pneumoniae": {"system": "Klebsiella pneumoniae", "settings": "Concentration 32 ug.mL-1;; ASSAY_TEST Inhibition of Bacterial Growth; detection method Absorption (OD600); MEDIA CAMHB; plate type 384well; NBS; CORNING #3640; time 18 hr"}, "Candida albicans": {"system": "Candida albicans", "settings": "Concentration 32 ug.mL-1; ASSAY_TEST Inhibition of Fungal Growth; detection method Absorption (OD530)"}, "Cryptococcus neoformans": {"system": "Cryptococcus neoformans", "settings": "Concentration 32 ug.mL-1; ASSAY_TEST Inhibition of Fungal Growth; detection method Resazurin; Absorption (OD600-OD570); plate type 384well; NBS; CORNING #3640"}},
  "note": "Results with a measured potency or affinity are listed apart.",
  "data": [
    {"molecule": "Cc1cccc(Cn2nc3c(=O)n(-c4cccc(Cl)c4C)ccn3c2=O)c1", "values": [
      {"measurement": "Inhibition", "setting": "Klebsiella pneumoniae", "result": -2.16, "unit": "%"},
      {"measurement": "Inhibition", "setting": "Candida albicans", "result": 8.37, "unit": "%"},
      {"measurement": "Inhibition", "setting": "Cryptococcus neoformans", "result": -8.02, "unit": "%"}
    ]},
    {"molecule": "COc1cccc(-n2ccn3c(SCC(=O)N4CCN(c5ccccc5F)CC4)nnc3c2=O)c1", "values": [
      {"measurement": "Inhibition", "setting": "Klebsiella pneumoniae", "result": 17.26, "unit": "%"},
      {"measurement": "Inhibition", "setting": "Candida albicans", "result": 0.16, "unit": "%"},
      {"measurement": "Inhibition", "setting": "Cryptococcus neoformans", "result": -10.18, "unit": "%"}
    ]},
    {"molecule": "COc1ccc(Cl)cc1NC(=O)Cn1nc2ccc(Sc3ccccc3)nn2c1=O", "values": [
      {"measurement": "Inhibition", "setting": "Klebsiella pneumoniae", "result": 0.86, "unit": "%"},
      {"measurement": "Inhibition", "setting": "Candida albicans", "result": 45.02, "unit": "%"},
      {"measurement": "Inhibition", "setting": "Cryptococcus neoformans", "result": -15.66, "unit": "%"}
    ]},
    {"molecule": "O=C(Cn1nc2ccc(SC3CCCCC3)nn2c1=O)Nc1ccc(F)c(F)c1", "values": [
      {"measurement": "Inhibition", "setting": "Klebsiella pneumoniae", "result": 13.05, "unit": "%"},
      {"measurement": "Inhibition", "setting": "Candida albicans", "result": 13.65, "unit": "%"},
      {"measurement": "Inhibition", "setting": "Cryptococcus neoformans", "result": -16.79, "unit": "%"}
    ]},
    {"molecule": "COc1cccc(Sc2nc3ccccc3n3c(=O)n(CC(=O)Nc4ccc(Cl)cc4)nc23)c1", "values": [
      {"measurement": "Inhibition", "setting": "Klebsiella pneumoniae", "result": 2.35, "unit": "%"},
      {"measurement": "Inhibition", "setting": "Candida albicans", "result": 36.59, "unit": "%"},
      {"measurement": "Inhibition", "setting": "Cryptococcus neoformans", "result": -25.56, "unit": "%"}
    ]},
    {"molecule": "COc1ccc(NC(=O)CSc2nnc3c(=O)n(-c4cccc(OC)c4)ccn23)cc1", "values": [
      {"measurement": "Inhibition", "setting": "Klebsiella pneumoniae", "result": 5.61, "unit": "%"},
      {"measurement": "Inhibition", "setting": "Candida albicans", "result": 2.12, "unit": "%"},
      {"measurement": "Inhibition", "setting": "Cryptococcus neoformans", "result": -13.19, "unit": "%"}
    ]},
    {"molecule": "O=C(Cn1nc2ccc(-c3ccccc3)nn2c1=O)NC1CCCCC1", "values": [
      {"measurement": "Inhibition", "setting": "Klebsiella pneumoniae", "result": 16.29, "unit": "%"},
      {"measurement": "Inhibition", "setting": "Candida albicans", "result": 0.48, "unit": "%"},
      {"measurement": "Inhibition", "setting": "Cryptococcus neoformans", "result": -16.53, "unit": "%"}
    ]},
    {"molecule": "CC(=O)c1ccc(NC(=O)Cn2c(=O)c3nnc(C(C)C)n3c3ccccc32)cc1", "values": [
      {"measurement": "Inhibition", "setting": "Klebsiella pneumoniae", "result": 9.51, "unit": "%"},
      {"measurement": "Inhibition", "setting": "Candida albicans", "result": 0.56, "unit": "%"},
      {"measurement": "Inhibition", "setting": "Cryptococcus neoformans", "result": -14.82, "unit": "%"}
    ]},
    {"molecule": "COc1ccc(-c2cc3c4nnc(CCC(=O)NCc5ccc(OC)cc5OC)n4ccn3n2)cc1", "values": [
      {"measurement": "Inhibition", "setting": "Klebsiella pneumoniae", "result": 15.27, "unit": "%"},
      {"measurement": "Inhibition", "setting": "Candida albicans", "result": 2.37, "unit": "%"},
      {"measurement": "Inhibition", "setting": "Cryptococcus neoformans", "result": -17.34, "unit": "%"}
    ]},
    {"molecule": "COc1ccc(NC(=O)Cn2nc3ccc(-c4ccc(Cl)cc4)nn3c2=O)cc1", "values": [
      {"measurement": "Inhibition", "setting": "Klebsiella pneumoniae", "result": 12.68, "unit": "%"},
      {"measurement": "Inhibition", "setting": "Candida albicans", "result": 0.32, "unit": "%"},
      {"measurement": "Inhibition", "setting": "Cryptococcus neoformans", "result": -12.45, "unit": "%"}
    ]},
    {"molecule": "CCc1nnc2c(S(=O)(=O)N(Cc3ccccc3F)c3ccc(F)cc3)cccn12", "values": [
      {"measurement": "Inhibition", "setting": "Klebsiella pneumoniae", "result": 2.68, "unit": "%"},
      {"measurement": "Inhibition", "setting": "Candida albicans", "result": 1.99, "unit": "%"},
      {"measurement": "Inhibition", "setting": "Cryptococcus neoformans", "result": -5.43, "unit": "%"}
    ]},
    {"molecule": "COc1ccc(N2CCN(C(=O)Cn3nc4ccc(S(=O)(=O)C(C)(C)C)nn4c3=O)CC2)cc1", "values": [
      {"measurement": "Inhibition", "setting": "Klebsiella pneumoniae", "result": 18.13, "unit": "%"},
      {"measurement": "Inhibition", "setting": "Candida albicans", "result": -0.23, "unit": "%"},
      {"measurement": "Inhibition", "setting": "Cryptococcus neoformans", "result": -28.46, "unit": "%"}
    ]},
    {"molecule": "CCc1ccccc1Sc1nccn2c(=O)n(CC(=O)Nc3ccc(OC)cc3)nc12", "values": [
      {"measurement": "Inhibition", "setting": "Klebsiella pneumoniae", "result": 0.32, "unit": "%"},
      {"measurement": "Inhibition", "setting": "Candida albicans", "result": 4.23, "unit": "%"},
      {"measurement": "Inhibition", "setting": "Cryptococcus neoformans", "result": -13.58, "unit": "%"}
    ]},
    {"molecule": "O=C(Cn1nc2ccc(SCc3ccc(Cl)cc3)nn2c1=O)Nc1ccccc1", "values": [
      {"measurement": "Inhibition", "setting": "Klebsiella pneumoniae", "result": 9.67, "unit": "%"},
      {"measurement": "Inhibition", "setting": "Candida albicans", "result": 9.5, "unit": "%"},
      {"measurement": "Inhibition", "setting": "Cryptococcus neoformans", "result": -21.41, "unit": "%"}
    ]},
    {"molecule": "COc1ccc(NC(=O)Cn2nc3c(Sc4cccc(F)c4)nccn3c2=O)cc1Cl", "values": [
      {"measurement": "Inhibition", "setting": "Klebsiella pneumoniae", "result": 3.02, "unit": "%"},
      {"measurement": "Inhibition", "setting": "Candida albicans", "result": 0.26, "unit": "%"},
      {"measurement": "Inhibition", "setting": "Cryptococcus neoformans", "result": -9.78, "unit": "%"}
    ]},
    {"molecule": "O=c1c2sccc2n2c(=O)n(Cc3ccccc3F)nc2n1CCc1ccccc1", "values": [
      {"measurement": "Inhibition", "setting": "Klebsiella pneumoniae", "result": 8.76, "unit": "%"},
      {"measurement": "Inhibition", "setting": "Candida albicans", "result": 0.77, "unit": "%"},
      {"measurement": "Inhibition", "setting": "Cryptococcus neoformans", "result": -30.71, "unit": "%"}
    ]},
    {"molecule": "O=C(CSc1nnc2c(=O)n(-c3ccc(Br)cc3)ccn12)Nc1cc(F)ccc1F", "values": [
      {"measurement": "Inhibition", "setting": "Klebsiella pneumoniae", "result": 10.57, "unit": "%"},
      {"measurement": "Inhibition", "setting": "Candida albicans", "result": 7.34, "unit": "%"},
      {"measurement": "Inhibition", "setting": "Cryptococcus neoformans", "result": -16.33, "unit": "%"}
    ]},
    {"molecule": "Cc1nnc2c(SCC(=O)Nc3ccc(Br)cc3F)nc3ccccc3n12", "values": [
      {"measurement": "Inhibition", "setting": "Klebsiella pneumoniae", "result": 10.56, "unit": "%"},
      {"measurement": "Inhibition", "setting": "Candida albicans", "result": 0.1, "unit": "%"},
      {"measurement": "Inhibition", "setting": "Cryptococcus neoformans", "result": -6.82, "unit": "%"}
    ]},
    {"molecule": "Cc1cc(C)cc(N(Cc2ccccc2)S(=O)(=O)c2cccn3c(C)nnc23)c1", "values": [
      {"measurement": "Inhibition", "setting": "Klebsiella pneumoniae", "result": -0.64, "unit": "%"},
      {"measurement": "Inhibition", "setting": "Candida albicans", "result": 2, "unit": "%"},
      {"measurement": "Inhibition", "setting": "Cryptococcus neoformans", "result": -6.56, "unit": "%"}
    ]},
    {"molecule": "Cc1cc(Nc2ccc(F)cc2)nc2nn(CCc3ccccc3)c(=O)n12", "values": [
      {"measurement": "Inhibition", "setting": "Klebsiella pneumoniae", "result": 16.97, "unit": "%"},
      {"measurement": "Inhibition", "setting": "Candida albicans", "result": 1.44, "unit": "%"},
      {"measurement": "Inhibition", "setting": "Cryptococcus neoformans", "result": -10.99, "unit": "%"}
    ]},
    {"molecule": "O=C(Cn1nc2c3cc(-c4ccc(F)cc4)nn3ccn2c1=O)Nc1ccc(Br)cc1", "values": [
      {"measurement": "Inhibition", "setting": "Klebsiella pneumoniae", "result": 2.07, "unit": "%"},
      {"measurement": "Inhibition", "setting": "Candida albicans", "result": 14.76, "unit": "%"},
      {"measurement": "Inhibition", "setting": "Cryptococcus neoformans", "result": 4.1, "unit": "%"}
    ]},
    {"molecule": "O=c1n(Cc2cccc(C(F)(F)F)c2)nc2ccc(S(=O)(=O)N3CCCC3)cn12", "values": [
      {"measurement": "Inhibition", "setting": "Klebsiella pneumoniae", "result": 10.57, "unit": "%"},
      {"measurement": "Inhibition", "setting": "Candida albicans", "result": 0.2, "unit": "%"},
      {"measurement": "Inhibition", "setting": "Cryptococcus neoformans", "result": -10.53, "unit": "%"}
    ]},
    {"molecule": "COc1cccc(-n2ccn3c(SCc4c(F)cccc4Cl)nnc3c2=O)c1", "values": [
      {"measurement": "Inhibition", "setting": "Klebsiella pneumoniae", "result": 6.32, "unit": "%"},
      {"measurement": "Inhibition", "setting": "Candida albicans", "result": 2.64, "unit": "%"},
      {"measurement": "Inhibition", "setting": "Cryptococcus neoformans", "result": -10.15, "unit": "%"}
    ]},
    {"molecule": "COc1ccc(NC(=O)Cn2nc3ccc(-c4ccccc4)nn3c2=O)cc1OC", "values": [
      {"measurement": "Inhibition", "setting": "Klebsiella pneumoniae", "result": -3.16, "unit": "%"},
      {"measurement": "Inhibition", "setting": "Candida albicans", "result": 3.57, "unit": "%"},
      {"measurement": "Inhibition", "setting": "Cryptococcus neoformans", "result": 0.88, "unit": "%"}
    ]},
    {"molecule": "O=c1c2sccc2n2c(=O)n(Cc3ccc(F)cc3)nc2n1Cc1cccs1", "values": [
      {"measurement": "Inhibition", "setting": "Klebsiella pneumoniae", "result": 10.32, "unit": "%"},
      {"measurement": "Inhibition", "setting": "Candida albicans", "result": 43.23, "unit": "%"},
      {"measurement": "Inhibition", "setting": "Cryptococcus neoformans", "result": -26.83, "unit": "%"}
    ]},
    {"molecule": "COc1cccc(NC(=O)Cn2c(=O)c3nnc(C(C)C)n3c3ccccc32)c1", "values": [
      {"measurement": "Inhibition", "setting": "Klebsiella pneumoniae", "result": 16.14, "unit": "%"},
      {"measurement": "Inhibition", "setting": "Candida albicans", "result": 3.17, "unit": "%"},
      {"measurement": "Inhibition", "setting": "Cryptococcus neoformans", "result": -13.4, "unit": "%"}
    ]},
    {"molecule": "COc1ccc(-c2cc3c4nnc(SCC(=O)NCc5ccc(Cl)cc5)n4ccn3n2)cc1", "values": [
      {"measurement": "Inhibition", "setting": "Klebsiella pneumoniae", "result": 6.35, "unit": "%"},
      {"measurement": "Inhibition", "setting": "Candida albicans", "result": -0.75, "unit": "%"},
      {"measurement": "Inhibition", "setting": "Cryptococcus neoformans", "result": -28.86, "unit": "%"}
    ]},
    {"molecule": "CC(C)Sc1ccc2nn(CC(=O)Nc3ccc(Br)cc3F)c(=O)n2n1", "values": [
      {"measurement": "Inhibition", "setting": "Klebsiella pneumoniae", "result": 15.2, "unit": "%"},
      {"measurement": "Inhibition", "setting": "Candida albicans", "result": -0.59, "unit": "%"},
      {"measurement": "Inhibition", "setting": "Cryptococcus neoformans", "result": -7.06, "unit": "%"}
    ]}
  ]
}
